From PubChem
HepG2 viability: counter-screen for TGF-b inhibitors: cytotoxicity in HepG2 cells. HepG2 CAGA-GFP viability, ATP luminescence, 18 h. Potency, µM (highest dose often 46.1 µM), for inactives: at the highest dose activity change, negative = cytotoxicity, hits mostly cytotoxic. 410,000 tested, 0.76% active. AID 588856
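CellTiter-Glo luminescence gave cytotoxicity after 18 hours at 37 degrees C. The cells were HepG2 CAGA-GFP in 1% FBS DMEM, stimulated with 500 pg/mL TGF-beta after compound addition. %Activity was normalised to no-cell wells (complete cell-killing) and DMSO (no toxicity), and curves were fitted and classified.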
Gal4-VP16 FLuc: counter-screen for ROR gamma inhibitors: Gal4-VP16 reporter; Drosophila S2 Gal4-VP16 UAS-luciferase, luminescence, 20 h; Potency, µM (top dose mostly 53.6 µM), inactives show at the highest dose activity, negative = inhibition, most hits filed as inhibitors; 310,000 tested, 3.5% active; AID 2546;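 note: Gal4-VP16 expression switched on by copper sulfate through the metallothionein promoter; % is set by controls: 0 for no effect and ±100 for the full control effect; nearly all actives have a fitted effect of over 50% in size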
ATXN2 expr inh: inhibitors of ATXN2 expression; HEK-293 ATXN2-luciferase reporter, luminescence, 24 h; Potency, µM (series often up to 57 µM), for the others: at the highest dose activity change, negative = inhibition, most hits filed as inhibitors; 360,000 tested, 0.72% active; note: % is set by controls: 0 for no effect and ±100 for the full control effect; nearly all actives have a fitted effect of over 55% in size
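ATXN2-luciferase reporter cells (luciferase flanked by upstream and downstream ATXN2 gene portions) were treated 24 h at 37 °C with compounds at up to 57 uM. SteadyGlo luminescence gave expression; GF-AFC fluorescence gave viability.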
TGFb inhibitor: inhibitors of TGF-b signaling; HepG2 CAGA-GFP TGF-b/SMAD3 reporter, GFP fluorescence, 18 h; TGF-beta stimulated, 500 pg/mL final; Potency, µM (doses to about 46.1 µM), inactives show top-dose activity, negative = inhibition, most hits filed as inhibitors; 410,000 tested, 1.2% active; note: % is set by controls: 0 for no effect and ±100 for the full control effect; nearly all actives have a fitted effect of over 65% in size
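Inhibition of TGF-beta-driven CAGA-GFP reporter expression in HEPG2 cells is measured by cellular GFP fluorescence after 18 h stimulation with 500 pg/mL recombinant TGF-beta in 1% FBS medium at 37 degrees C.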
ATXN viability: reduces viability in counter-screen for ATXN expression inhibitors; 400,000 tested, 0.49% active; AID 651635; S2 cells (HEK-293 line with an ATXN2-luciferase reporter) viability, CellTiter-Fluor protease fluorescence, 24 h; Potency, µM (highest dose often 56.7 µM), actives largely listed as cytotoxic; note: nearly all actives have a fitted effect of over 40% in size
RORgamma inh: inhibitors of mouse ROR gamma transcriptional activity; P51450; Drosophila S2 Gal4-RORgamma UAS-luciferase reporter, 20 h; Potency, µM (doses to about 53.6 µM), for inactives: at the highest dose activity change, negative = inhibition, actives largely listed as inhibitors; 310,000 tested, 5.4% active; AID 2551; note: % is set by controls: 0 for no effect and ±100 for the full control effect; nearly all actives have a fitted effect of over 60% in size
Target sequence (P51450 whole entry, looked up, the tested form may be a part): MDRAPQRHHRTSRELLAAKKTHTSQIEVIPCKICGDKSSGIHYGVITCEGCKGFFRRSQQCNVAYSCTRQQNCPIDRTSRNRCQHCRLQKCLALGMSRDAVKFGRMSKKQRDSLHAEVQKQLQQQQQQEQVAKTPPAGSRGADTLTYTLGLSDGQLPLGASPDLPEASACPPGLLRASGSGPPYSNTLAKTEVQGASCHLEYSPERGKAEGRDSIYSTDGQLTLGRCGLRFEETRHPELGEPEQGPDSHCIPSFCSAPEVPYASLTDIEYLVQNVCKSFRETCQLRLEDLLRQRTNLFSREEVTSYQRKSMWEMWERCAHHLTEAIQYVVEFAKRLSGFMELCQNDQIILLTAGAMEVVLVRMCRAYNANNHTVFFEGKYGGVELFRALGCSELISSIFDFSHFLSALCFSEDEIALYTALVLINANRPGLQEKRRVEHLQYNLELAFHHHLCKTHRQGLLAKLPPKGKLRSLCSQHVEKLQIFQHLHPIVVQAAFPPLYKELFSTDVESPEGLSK
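In this cell-based reporter format, copper sulfate (700 uM final) drives Gal4–ROR gamma fusion expression from a metallothionein promoter in Drosophila Schneider cells; compounds preincubated 1 hr, reporter read after 20 hr at ambient temperature.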
* = called active by the depositor; i = inactive; u = inconclusive; x = no result given; [ ] = another dose, or the depositor's remark. Hits are enriched below; roughly 6.3% of the tested compounds scored in any of these assays. Calls come from the whole dose curve; as a rule, active = well fitted curve in the direction sought with a large enough effect; inconclusive = small, poorly fitted or top-dose-only effect, or another doubt; inactive = no such curve, though single readings can be large; an effect the other way counts as inactive or inconclusive. Potency is the fitted concentration of half-maximal effect.

SMILES	HepG2 viability	Gal4-VP16 FLuc	ATXN2 expr inh	TGFb inhibitor	ATXN viability	RORgamma inh
CCOC(=O)c1c(C)[nH]c(C(=O)OCC(=O)Nc2ccc(Cl)cn2)c1C	-8%	x	3%	-32%	i	x
Cc1ccc(NC(=O)CCCc2ccccc2)nc1	2%	28%	5%	-1%	i	u
Cc1cc(/C=N\NC(=O)CC(=O)NC2CCCCC2)c(C)n1-c1ccc(Cl)cc1	-21%	-2%[0.365 µM]	-12%	u	i	25%
CCOc1ccc(N=C/C=C/c2ccccc2)c(O)c1	-121%	3%	x	14µM*	u	-12%
COCCNC(=O)/C(C#N)=C/c1cccc(/C=C(\C#N)C(=O)NCCOC)c1	-47%	11µM*	-25%	u	u	13µM*
CCc1ccc(S(=O)(=O)Nc2ccc3c(c2)sc(=O)n3C)cc1	-40%	x	x	0%	x	x
NC(=NC(=O)c1ccccc1)N1CCN(C(c2ccccc2)c2ccccc2)CC1	-28%	-6%	-11%	3%	i	16%
COc1cccc(NC(=O)/C(C#N)=C\c2cn(Cc3ccc(Cl)cc3)c3ccccc23)c1	-11%	x	7%	11µM*	i	x
C(=N\Nc1nc2ccccc2[nH]1)/C1CCCCC1	-34%	u	-5%	-25%	i	11µM*
C=C1C(=O)OC2C1C(OC(=O)C(C)=CC)CC(=C)C1C(O)C3OC3(C)C21O (centres undefined)	-10%	x	-2%	0%	i	x
N#CC1(c2ccc(F)cc2)CCC(=O)CC1	x	x	-1%	x	i	x
COc1cc2c(cc1NC(=O)Nc1ccccc1)oc1ccccc12	7.1µM*	-11%	4%	u	i	u
COc1ccc(F)c(F)c1C(=O)c1cnc(NC2CCN(S(C)(=O)=O)CC2)nc1N	x	x	2.7µM*	x	x	x
N#C/C(=C\c1cn(Cc2ccccc2)c2ccccc12)C(=O)NCc1ccco1	-22%	-14%	-22%	-1%	i	15%
O=C(Nc1ccn(CCCN2CCN(Cc3cccc4ccccc34)CC2)c(=O)n1)OCc1ccccc1	-71%	x	28µM*	u	x	x
S=c1[nH]nc(-c2ccco2)n1/N=C/C=C/c1ccco1	9%	10µM*	6%	0%	i	7.1µM*
O=C(COC(=O)c1ccc(NS(=O)(=O)c2cccs2)cc1)NCc1ccco1	-34%	1%	-8%	-29%	i	22µM*
COC(=O)C1CCCCN1Cc1nc(N(C)C)c2ccccc2n1 (centres undefined)	x	x	x	x	i	x
COc1cc(-c2ccc(Cl)cn2)cc2c1OCCN(C(=O)c1ccccc1-n1cccn1)C2	x	x	x	x	i	x
CCOC(=O)[C@@](C)(N)Cc1ccc(O)c(O)c1	x	x	-26%	x	u	x
COc1cccc(/C=N/NC(=O)c2c(C)nc3ccc(Br)cn23)c1O	-19%	2.5µM*	0.63µM*	u	i	2.5µM*
Cc1cccc(N2CCN(CCCNC(=O)C3CCCN(c4ncnc5c4nc4n5CCCCC4)C3)CC2C)c1 (centres undefined)	-21%	2%	25µM*	u	18µM*	13%
CCc1c2c(nc3ccc4c(c13)OCCO4)-c1nc3ccccc3c(=O)n1C2	-31%	13µM*	x	2%	x	2.5µM*
O=C(CN1C2=NCCCN2c2ccccc21)c1ccc([N+](=O)[O-])cc1	16µM*	u	u	u	i	-25%
CCC(=O)OC1(C(C)=O)CCC2C3CCC4=CC(=O)CCC4(C)C3CCC21C (centres undefined)	9%	x	20µM*	-19%	u	x
Cc1scc(-c2n[nH]c(=S)n2C(C)c2ccccc2)c1C (centres undefined)	-26%	7.1µM*	4%	u	i	4µM*
